An excerpt weighted towards active compounds, which were near 4.2% of everything screened.
esBAF inh: Bmi1 luciferase reporter increase in mESCs, primary screen, esBAF inhibitor project, mouse ES cells, Bmi1 luciferase knock-in, single point; 24 h; 100% = twice the neutral-well signal; reporter increase, % at 12.5 µM; actives 2% (n = 350,000); AID 602393, 2012; in the data active = activation above about 40%; inconclusive = no clear call, values can overlap the other calls;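 note: 0% = median of the plate's neutral control wells and 100% = double that signal; a rise in the Bmi1 reporter signal indicates esBAF inhibition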
MITF TRPM1 HTS: activators of MITF-driven TRPM1 promoter reporter, primary screen, cell-based, SK-MEL-5, luciferase, single point. SK-MEL-5 TRPM1-promoter luciferase, 24 h; % of positive control, neutral wells = 0. activation, % at 12.5 µM. actives 0.75% (n = 300,000). AID 588334, 2011;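 active = mean activation of at least 80% with every replicate also reaching 80%; inconclusive = mean reaches 80% but some replicate falls short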;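 note: 0% = neutral control wells and 100% = parthenolide positive control wells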
Wnt act: Wnt/beta-catenin pathway activators, primary screen, cell-based, plate reader, single point; Wnt/beta-catenin reporter cell assay, activator; activation, % at 9.35 µM; actives 1.2% (n = 300,000); AID 743398, 2014; in the data active = activation above about 30%, passing the limit was not always enough; inconclusive = no clear call, values can overlap the other calls;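 note: 0% = neutral control wells and 100% = positive control wells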
AHR act: AHR activators, primary screen, cell-based, luminescence, luciferase reporter, human; Aryl hydrocarbon receptor (Homo sapiens), P35869; AHR-responsive luciferase reporter cells; actives 2.5% (n = 320,000); activation, % at 5 µM; in the data active = activation above about 47%;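 note: 0% = vehicle wells and 100% = reference agonist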
FXN GAA850 act: FXN promoter activators, primary screen, cell-based, luciferase luminescence, HEK293 lucGAA850; HEK293 lucGAA850 FXN promoter luciferase reporter, 24 h; percent of 10 µM SAHA response; activation, % at 6 µM; AID 540364, 2011; actives 0.56% (n = 360,000);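 active = activation above the average of all compounds screened plus 3 SD, cutoff fixed separately per campaign, cut at about 7.5% in these data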;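 note: 0% = DMSO wells and 100% = 10 µM SAHA wells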
* marks the source's active call; other numbers are inactive results; ? = inconclusive; . = no result given.

SMILES	esBAF inh	MITF TRPM1 HTS	Wnt act	AHR act	FXN GAA850 act
COc1ccccc1CNC(=O)Cn1cccc1C(=O)c1ccccc1	30.8	29.0	3.0	20.4	1.8
CCCNC(=O)Nc1ccc2c(c1)C(=O)N(C)C[C@H](OC)[C@@H](C)CN(Cc1ccc(-c3ccccn3)cc1)[C@@H](C)CO2	96.7*	.	.	.	.
c1coc(-c2nnc(-c3cccs3)o2)c1	20.4	.	.	32.8	4.9
C[C@H](CO)N1C[C@H](C)[C@@H](CN(C)CC2CCOCC2)Oc2cc(-c3cccnc3)ccc2S1(=O)=O	-11.4	.	.	.	.
Cc1ccnc(NC(=O)c2cccc(S(=O)(=O)N3CCCc4ccccc43)c2)c1	.	88.4*	29.9	10.5	2.1
Cc1ccccc1C(=O)c1cccn1CC(=O)NCc1ccccc1Cl	56.7*	57.2	8.5	9.5	5.7
COc1ccc(S(=O)(=O)Nc2ccc3c(c2)CC(=O)N([C@H](C)CO)C[C@@H](C)[C@@H](CN(C)S(C)(=O)=O)O3)cc1	-1.7	.	.	.	.
CCC(=O)Nc1ccc2c(c1)C(=O)N(C)C[C@@H](OC)[C@H](C)CN(CCc1ccccc1)[C@@H](C)CO2	2.1	.	.	.	.
COc1ccc(-c2csc(N3C(=O)CNC3=S)n2)cc1	.	0.4	21.2	3.2	5.6
N#Cc1c(/N=C/c2ccco2)sc2c1CCCCC2	-1.1	2.9	-4.8	4.7	5.5
CC1CCCC(C)N1C(=O)c1cc(-c2ccco2)on1 (stereo not given)	17.7	31.5	4.2	-4.1	4.0
COc1ccccc1N/C=C(\C#N)c1nc2ccccc2[nH]1	.	-9.1	-6.4	70.0*	4.5
Cc1noc(C)c1S(=O)(=O)Nc1ccc2c(c1)C(=O)N([C@H](C)CO)C[C@H](C)[C@H](CN(C)C(=O)c1ccccc1)OCCCC[C@@H](C)O2	-2.2	.	.	.	.
COCC(=O)N1[C@H](CO)[C@@H](c2ccccc2)[C@@H]1C#N	-4.4	.	.	.	.
O=C(Nc1cc([N+](=O)[O-])ccc1C(=O)Nc1cccnc1)c1ccccc1	.	-18.2	-3.0	66.1*	1.4
O=C(Nc1ccccc1Cl)N1[C@H](CO)[C@@H]2c3ccccc3NC[C@@H]21	61.0*	.	.	.	.
CCNc1nc(NCC)nc(Oc2ccc(OCC)nn2)n1	-3.2	3.3	.	-0.3	2.5
O=C(Nn1c(-c2ccc(Br)cc2)nc2ccccc2c1=O)c1ccc([N+](=O)[O-])cc1	-14.3	-7.3	.	61.6*	2.8
CCCCCn1c(CN2CCN(C(=O)c3ccco3)CC2)nc2c1c(=O)n(C)c(=O)n2C	7.4	.	60.7*	1.6	1.8
CC(C)Nc1nc2ccccc2c(=O)[nH]1	8.8	2.5	-2.7	1.6	1.5
CCCNC(=O)C[C@@H]1CC[C@H]2[C@@H](COC[C@H](O)CN2CC2CCCCC2)O1	5.5	.	.	.	.
C[C@@H]1CN([C@@H](C)CO)C(=O)Cc2cc(NC(=O)C3CCCCC3)ccc2O[C@H]1CN(C)S(=O)(=O)c1cccs1	5.5	.	.	.	.
COc1cc(CN2CCc3c([nH]c4ccccc34)C2)cc(OC)c1	-3.2	-14.1	1.4	4.8	0.1
COc1cccc(/C=N/NC(=O)CCn2c3ccccc3c3ccccc32)c1	.	1.5	-1.4	72.5*	-0.6
COc1ccccc1/C=C/c1nc(C#N)c(N(C)C)o1	?	77.1	16.8	39.6	4.7
SMILES	esBAF inh	MITF TRPM1 HTS	Wnt act	AHR act	FXN GAA850 act
COc1ccccc1NC(=O)c1nn(C)cc1Br	6.2	-10.2	.	61.2*	-1.3
CO[C@@H]1CN(C)C(=O)c2ccc(NC(=O)c3cnccn3)cc2OC[C@@H](C)N(C(C)=O)C[C@@H]1C	-1.0	.	.	.	.
NS(=O)(=O)c1cccc(NC(=O)Nc2ccccc2)c1	8.6	-0.4	1.0	7.5	-0.6
Fc1ccc(-n2nnc(-c3ccccc3Cl)n2)cc1	-0.2	.	-1.1	0.9	-0.1
COc1ccc(N(CC(=O)Nc2ccc3c(c2)OCCO3)S(=O)(=O)c2c(C)nn(C)c2C)cc1	1.5	-3.3	-2.9	2.2	-0.7
COc1ccc(-c2csc(NC(=O)CC(C)C)n2)cc1	.	63.7	53.2*	1.0	1.9
CCN1[C@@H]2Cn3c(ccc(-c4ccccc4OC)c3=O)[C@H]1[C@@H](C(=O)N1CCOCC1)[C@@H]2CO	1.4	.	.	.	.
O=C1c2ccccc2C(=O)N1CCOc1ccccc1Cl	?	85.6*	24.2	40.3	3.8
Cc1ccsc1/C=N\NC(=O)c1ccc2c(c1)OCO2	-1.7	.	39.4*	22.4	3.0
CC(C)(C)C1=CC(=Nc2ccccc2N)C=C(C(C)(C)C)C1=O	4.0	-7.0	-1.3	-0.3	6.0
COc1ccc(C#Cc2cnc3c(c2)C(=O)N([C@@H](C)CO)C[C@H](C)[C@H](CN(C)C)O3)cc1	0.9	.	.	.	.
C[C@H](CO)N1C[C@H](C)[C@H](CN(C)C(=O)CC2CC2)Oc2ncc(-c3ccc(C#N)cc3)cc2C1=O	1.6	.	.	.	.
CCOC(=O)C1(Cc2cccc(OC)c2)CCCN(C(=O)c2ccccc2C)C1 (stereo not given)	.	72.4	35.4*	1.1	-2.6
CN1CCN(C(=O)/C(=C/c2cn(C)c3ccccc23)NC(=O)c2ccccc2)CC1	-5.3	-20.8	1.8	50.2*	-1.0
Cc1cc(C)nc(SCC(=O)Nc2ccc(Br)cn2)n1	-5.9	-5.4	-0.4	19.2	-1.6
O=C(N/N=C/c1ccco1)Nc1ccccc1	8.9	47.7	38.5*	9.2	7.2
CN(C(=S)NCCN1CCOCC1)C(c1ccccc1)c1ccccc1	.	-4.7	41.8*	1.9	1.3
Cc1ccccc1-c1ccc2c(c1)O[C@@H](CN(C)C(=O)c1ccccn1)[C@@H](C)CN([C@@H](C)CO)S2(=O)=O	-2.4	.	.	.	.
CCCN(C)C[C@@H]1Oc2cc(C#Cc3ccccc3OC)ccc2S(=O)(=O)N([C@H](C)CO)C[C@@H]1C	-8.5	.	.	.	.
O=C1NC(=Nc2ccccc2)S/C1=C\c1cccs1	.	52.6	25.1	72.0*	4.8
Cc1cc(NCCN2CCOCC2)c2ccc3ccccc3c2n1	.	20.0	57.1*	24.5	0.5
Cc1c(-c2ccc(Br)cc2)[n+](=O)c2c(n1[O-])CCCCC2	.	.	36.5*	-3.6	-0.7
CCc1nonc1NC(=O)c1oc2ccc(F)cc2c1C	24.9	32.8	9.3	61.1*	4.2
Cc1cccn2c(=O)c3cc(C#N)c(=NC(=O)c4ccncc4)n(CCCOC(C)C)c3nc12	.	-8.1	.	13.9	3.7
C=CCn1c(=O)[nH]c2nc3cc(N=CN(C)C)c(C)cc3nc2c1=O	.	-20.3	-1.7	67.6*	1.6
COc1ccc(CN(C)C[C@@H]2Oc3c(NS(=O)(=O)c4ccc(F)cc4)cccc3C(=O)N([C@@H](C)CO)C[C@@H]2C)cc1	-6.8	.	.	.	.
COc1ccc(S(=O)(=O)N(C)C[C@@H]2Oc3ccc(NS(=O)(=O)c4ccc(Cl)cc4)cc3C(=O)N([C@@H](C)CO)C[C@H]2C)cc1	-1.3	.	.	.	.

Compound activity from PubChem.
